Laboratory results as given in ChEMBL document CHEMBL1961873, “Compounds: GSK PKIS; Assays: Nanosyn kinase panel” (2012).

Tests used:
[1] = molecular target: Death-associated protein kinase 1 (Homo sapiens) (UniProt P53355); conditions: at 1 µM;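 also: each value is a mean inhibition figure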
[2] = molecular target: T1, Serine/threonine-protein kinase DCLK2 (Homo sapiens) (UniProt Q8N568); conditions: at 0.1 µM
T1 sequence (whole entry): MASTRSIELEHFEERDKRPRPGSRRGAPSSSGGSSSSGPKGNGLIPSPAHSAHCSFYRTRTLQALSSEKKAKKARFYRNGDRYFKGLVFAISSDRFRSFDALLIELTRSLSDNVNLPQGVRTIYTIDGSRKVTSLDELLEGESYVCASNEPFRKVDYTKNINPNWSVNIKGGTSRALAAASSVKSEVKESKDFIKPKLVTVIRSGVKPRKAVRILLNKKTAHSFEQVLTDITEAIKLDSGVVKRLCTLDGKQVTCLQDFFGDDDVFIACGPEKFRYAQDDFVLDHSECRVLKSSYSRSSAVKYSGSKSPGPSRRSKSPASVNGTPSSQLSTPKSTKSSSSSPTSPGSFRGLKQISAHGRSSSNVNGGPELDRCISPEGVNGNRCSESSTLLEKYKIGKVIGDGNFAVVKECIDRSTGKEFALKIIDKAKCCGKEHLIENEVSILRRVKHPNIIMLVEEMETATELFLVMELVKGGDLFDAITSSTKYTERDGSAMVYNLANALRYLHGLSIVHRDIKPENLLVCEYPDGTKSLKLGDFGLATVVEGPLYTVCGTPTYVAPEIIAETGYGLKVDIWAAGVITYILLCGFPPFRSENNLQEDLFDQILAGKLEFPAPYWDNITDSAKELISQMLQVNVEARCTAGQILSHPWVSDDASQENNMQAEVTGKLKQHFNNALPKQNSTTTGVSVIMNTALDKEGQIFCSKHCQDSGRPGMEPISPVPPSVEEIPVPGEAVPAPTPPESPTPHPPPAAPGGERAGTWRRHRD

[3] = molecular target: T1, Serine/threonine-protein kinase DCLK2 (Homo sapiens); conditions: at 1 µM
[4] = molecular target: MAP kinase-activated protein kinase 2 (Homo sapiens) (UniProt P49137); conditions: at 0.1 µM
[5] = molecular target: MAP kinase-activated protein kinase 2 (Homo sapiens) (UniProt P49137); conditions: at 1 µM
[6] = molecular target: MAP kinase-activated protein kinase 3 (Homo sapiens) (UniProt Q16644); conditions: at 0.1 µM
[7] = molecular target: MAP kinase-activated protein kinase 3 (Homo sapiens) (UniProt Q16644); conditions: at 1 µM
[8] = molecular target: Serine/threonine-protein kinase MARK1 (Homo sapiens) (UniProt Q9P0L2); conditions: at 0.1 µM
[9] = molecular target: Serine/threonine-protein kinase MARK1 (Homo sapiens) (UniProt Q9P0L2); conditions: at 1 µM
[10] = molecular target: MAP/microtubule affinity-regulating kinase 3 (Homo sapiens) (UniProt P27448); conditions: at 0.1 µM
[11] = molecular target: MAP/microtubule affinity-regulating kinase 3 (Homo sapiens) (UniProt P27448); conditions: at 1 µM
[12] = molecular target: T2, MAP/microtubule affinity-regulating kinase 4 (Homo sapiens) (UniProt Q96L34); conditions: at 0.1 µM
T2 sequence (whole entry): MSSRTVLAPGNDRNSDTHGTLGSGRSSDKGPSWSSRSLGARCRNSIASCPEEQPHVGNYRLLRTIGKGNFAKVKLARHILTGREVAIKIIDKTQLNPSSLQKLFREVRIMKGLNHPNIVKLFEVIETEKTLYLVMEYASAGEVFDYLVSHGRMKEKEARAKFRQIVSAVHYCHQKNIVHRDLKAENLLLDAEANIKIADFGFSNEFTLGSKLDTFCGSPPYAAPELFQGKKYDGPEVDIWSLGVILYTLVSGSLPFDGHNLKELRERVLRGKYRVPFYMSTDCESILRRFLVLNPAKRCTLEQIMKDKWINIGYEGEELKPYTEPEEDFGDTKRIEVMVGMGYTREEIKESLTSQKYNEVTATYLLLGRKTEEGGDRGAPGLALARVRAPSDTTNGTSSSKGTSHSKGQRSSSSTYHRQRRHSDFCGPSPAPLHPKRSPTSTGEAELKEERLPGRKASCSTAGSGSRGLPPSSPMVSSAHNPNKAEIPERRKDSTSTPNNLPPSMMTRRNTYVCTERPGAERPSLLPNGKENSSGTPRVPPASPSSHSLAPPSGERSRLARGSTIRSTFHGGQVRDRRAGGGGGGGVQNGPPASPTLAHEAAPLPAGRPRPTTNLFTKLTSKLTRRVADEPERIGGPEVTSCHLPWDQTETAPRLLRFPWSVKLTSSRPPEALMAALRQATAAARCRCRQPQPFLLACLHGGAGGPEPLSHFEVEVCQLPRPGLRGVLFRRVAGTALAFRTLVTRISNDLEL

[13] = molecular target: T2, MAP/microtubule affinity-regulating kinase 4 (Homo sapiens); conditions: at 1 µM
[14] = molecular target: Maternal embryonic leucine zipper kinase (Homo sapiens) (UniProt Q14680); conditions: at 0.1 µM
[15] = molecular target: Maternal embryonic leucine zipper kinase (Homo sapiens) (UniProt Q14680); conditions: at 1 µM
[16] = molecular target: MAP kinase-interacting serine/threonine-protein kinase 1 (Homo sapiens) (UniProt Q9BUB5); conditions: at 0.1 µM
[17] = molecular target: MAP kinase-interacting serine/threonine-protein kinase 1 (Homo sapiens) (UniProt Q9BUB5); conditions: at 1 µM
[18] = molecular target: MAP kinase-interacting serine/threonine-protein kinase 2 (Homo sapiens) (UniProt Q9HBH9); conditions: at 0.1 µM
[19] = molecular target: MAP kinase-interacting serine/threonine-protein kinase 2 (Homo sapiens) (UniProt Q9HBH9); conditions: at 1 µM
[20] = molecular target: Serine/threonine-protein kinase MARK2 (Homo sapiens) (UniProt Q7KZI7); conditions: at 0.1 µM;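 also: mean percent inhibition of PAR-1Balpha kinase activity, reported from the GSK PKIS screen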
Chain of Serine/threonine-protein kinase MARK2 (Homo sapiens) (Q7KZI7 whole entry): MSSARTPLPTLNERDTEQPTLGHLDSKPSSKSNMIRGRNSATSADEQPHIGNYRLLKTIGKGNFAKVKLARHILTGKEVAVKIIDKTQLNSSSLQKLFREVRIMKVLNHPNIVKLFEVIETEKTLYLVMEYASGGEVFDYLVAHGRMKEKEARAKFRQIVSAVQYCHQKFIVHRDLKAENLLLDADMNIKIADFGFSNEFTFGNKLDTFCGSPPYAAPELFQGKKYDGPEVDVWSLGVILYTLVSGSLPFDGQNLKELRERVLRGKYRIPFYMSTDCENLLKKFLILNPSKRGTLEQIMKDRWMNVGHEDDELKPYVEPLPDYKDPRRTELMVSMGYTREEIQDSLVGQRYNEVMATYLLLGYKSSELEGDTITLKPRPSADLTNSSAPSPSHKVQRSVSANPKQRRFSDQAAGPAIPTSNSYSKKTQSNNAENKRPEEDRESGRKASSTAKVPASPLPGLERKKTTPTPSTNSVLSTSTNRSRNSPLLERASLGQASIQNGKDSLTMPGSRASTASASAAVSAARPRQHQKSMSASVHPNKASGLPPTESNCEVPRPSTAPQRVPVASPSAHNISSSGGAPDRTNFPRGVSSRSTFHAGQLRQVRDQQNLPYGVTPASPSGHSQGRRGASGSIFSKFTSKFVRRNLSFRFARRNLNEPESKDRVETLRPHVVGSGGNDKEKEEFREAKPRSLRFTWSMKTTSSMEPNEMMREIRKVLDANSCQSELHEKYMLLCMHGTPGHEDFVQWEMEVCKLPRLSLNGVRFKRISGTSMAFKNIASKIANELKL

Chain of MAP kinase-interacting serine/threonine-protein kinase 2 (Homo sapiens) (Q9HBH9 whole entry, looked up): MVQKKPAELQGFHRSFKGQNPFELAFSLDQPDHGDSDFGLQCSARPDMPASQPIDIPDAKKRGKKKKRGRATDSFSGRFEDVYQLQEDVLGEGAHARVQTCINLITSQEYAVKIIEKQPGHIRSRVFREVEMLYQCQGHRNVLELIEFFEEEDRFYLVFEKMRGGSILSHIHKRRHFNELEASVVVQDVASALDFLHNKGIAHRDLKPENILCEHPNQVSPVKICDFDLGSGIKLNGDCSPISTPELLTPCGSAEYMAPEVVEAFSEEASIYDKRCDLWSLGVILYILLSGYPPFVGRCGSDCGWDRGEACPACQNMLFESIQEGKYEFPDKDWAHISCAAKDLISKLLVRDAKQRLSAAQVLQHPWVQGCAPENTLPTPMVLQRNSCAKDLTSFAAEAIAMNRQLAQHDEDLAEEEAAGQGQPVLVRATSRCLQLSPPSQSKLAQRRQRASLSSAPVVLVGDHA
Chain of MAP/microtubule affinity-regulating kinase 3 (Homo sapiens) (P27448 whole entry, looked up): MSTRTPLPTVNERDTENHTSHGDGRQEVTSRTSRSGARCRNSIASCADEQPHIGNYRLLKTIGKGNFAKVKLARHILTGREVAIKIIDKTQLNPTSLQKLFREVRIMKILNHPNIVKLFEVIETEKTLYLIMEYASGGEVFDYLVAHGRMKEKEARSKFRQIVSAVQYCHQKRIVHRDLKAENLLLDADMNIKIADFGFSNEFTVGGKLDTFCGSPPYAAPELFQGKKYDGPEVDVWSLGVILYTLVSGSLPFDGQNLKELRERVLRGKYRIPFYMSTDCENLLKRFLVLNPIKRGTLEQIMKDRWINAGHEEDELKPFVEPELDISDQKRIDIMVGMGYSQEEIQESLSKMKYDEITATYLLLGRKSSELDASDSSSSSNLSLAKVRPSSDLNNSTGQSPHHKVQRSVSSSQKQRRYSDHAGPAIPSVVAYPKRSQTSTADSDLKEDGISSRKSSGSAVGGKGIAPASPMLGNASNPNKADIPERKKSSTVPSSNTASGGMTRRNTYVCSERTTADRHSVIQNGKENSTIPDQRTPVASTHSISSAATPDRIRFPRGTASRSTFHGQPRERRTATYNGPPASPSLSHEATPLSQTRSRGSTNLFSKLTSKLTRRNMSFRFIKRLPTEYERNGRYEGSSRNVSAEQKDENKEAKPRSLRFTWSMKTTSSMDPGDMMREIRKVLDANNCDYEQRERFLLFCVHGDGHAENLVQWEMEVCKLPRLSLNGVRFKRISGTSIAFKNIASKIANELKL
Chain of MAP kinase-activated protein kinase 3 (Homo sapiens) (Q16644 whole entry, looked up): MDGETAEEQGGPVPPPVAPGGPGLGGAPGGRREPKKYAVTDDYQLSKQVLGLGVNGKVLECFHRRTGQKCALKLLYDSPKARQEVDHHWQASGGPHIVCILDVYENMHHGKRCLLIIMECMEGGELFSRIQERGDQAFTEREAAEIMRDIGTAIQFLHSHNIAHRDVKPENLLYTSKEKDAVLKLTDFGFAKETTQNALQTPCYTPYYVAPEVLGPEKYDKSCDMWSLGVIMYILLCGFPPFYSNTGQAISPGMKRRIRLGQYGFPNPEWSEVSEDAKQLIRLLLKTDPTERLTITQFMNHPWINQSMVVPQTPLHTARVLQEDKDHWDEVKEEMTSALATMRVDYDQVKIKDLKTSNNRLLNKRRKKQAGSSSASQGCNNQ
Chain of Death-associated protein kinase 1 (Homo sapiens) (P53355 whole entry, looked up): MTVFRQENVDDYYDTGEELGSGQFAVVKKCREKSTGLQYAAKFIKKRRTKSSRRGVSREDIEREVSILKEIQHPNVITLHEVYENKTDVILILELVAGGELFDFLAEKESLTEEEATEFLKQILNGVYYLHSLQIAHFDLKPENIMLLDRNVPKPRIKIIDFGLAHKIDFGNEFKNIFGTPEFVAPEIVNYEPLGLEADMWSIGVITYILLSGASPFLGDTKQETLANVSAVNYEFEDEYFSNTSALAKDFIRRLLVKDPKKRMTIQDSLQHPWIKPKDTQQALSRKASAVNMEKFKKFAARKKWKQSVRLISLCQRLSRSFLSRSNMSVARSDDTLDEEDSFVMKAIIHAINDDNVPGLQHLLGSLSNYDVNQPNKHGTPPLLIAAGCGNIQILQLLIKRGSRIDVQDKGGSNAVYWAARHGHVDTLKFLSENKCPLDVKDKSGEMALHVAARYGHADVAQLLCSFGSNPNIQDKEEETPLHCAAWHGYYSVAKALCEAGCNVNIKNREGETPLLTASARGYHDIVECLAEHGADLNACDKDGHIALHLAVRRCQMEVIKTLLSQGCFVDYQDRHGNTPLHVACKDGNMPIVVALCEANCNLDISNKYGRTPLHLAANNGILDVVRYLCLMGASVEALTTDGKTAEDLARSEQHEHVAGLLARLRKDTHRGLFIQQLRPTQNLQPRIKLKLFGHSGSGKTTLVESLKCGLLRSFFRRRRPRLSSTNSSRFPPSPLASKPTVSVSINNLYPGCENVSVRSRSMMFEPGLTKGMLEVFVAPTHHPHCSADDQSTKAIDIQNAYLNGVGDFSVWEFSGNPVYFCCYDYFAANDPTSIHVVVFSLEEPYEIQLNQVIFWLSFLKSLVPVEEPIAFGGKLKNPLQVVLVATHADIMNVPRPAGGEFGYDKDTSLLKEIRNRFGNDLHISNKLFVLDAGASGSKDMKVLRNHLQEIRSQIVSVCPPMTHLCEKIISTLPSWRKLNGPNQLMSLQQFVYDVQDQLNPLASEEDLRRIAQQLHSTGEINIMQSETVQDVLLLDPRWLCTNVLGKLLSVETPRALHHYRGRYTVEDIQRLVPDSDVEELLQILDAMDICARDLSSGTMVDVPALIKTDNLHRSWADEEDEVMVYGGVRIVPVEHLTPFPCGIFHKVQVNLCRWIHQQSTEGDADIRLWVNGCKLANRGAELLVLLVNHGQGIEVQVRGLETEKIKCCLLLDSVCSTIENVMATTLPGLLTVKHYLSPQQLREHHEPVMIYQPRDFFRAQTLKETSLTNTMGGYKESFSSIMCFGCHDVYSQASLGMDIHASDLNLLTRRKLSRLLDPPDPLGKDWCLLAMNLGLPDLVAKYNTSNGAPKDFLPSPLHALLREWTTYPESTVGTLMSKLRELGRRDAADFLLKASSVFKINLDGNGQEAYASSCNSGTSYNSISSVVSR
Chain of Maternal embryonic leucine zipper kinase (Homo sapiens) (Q14680 whole entry, looked up): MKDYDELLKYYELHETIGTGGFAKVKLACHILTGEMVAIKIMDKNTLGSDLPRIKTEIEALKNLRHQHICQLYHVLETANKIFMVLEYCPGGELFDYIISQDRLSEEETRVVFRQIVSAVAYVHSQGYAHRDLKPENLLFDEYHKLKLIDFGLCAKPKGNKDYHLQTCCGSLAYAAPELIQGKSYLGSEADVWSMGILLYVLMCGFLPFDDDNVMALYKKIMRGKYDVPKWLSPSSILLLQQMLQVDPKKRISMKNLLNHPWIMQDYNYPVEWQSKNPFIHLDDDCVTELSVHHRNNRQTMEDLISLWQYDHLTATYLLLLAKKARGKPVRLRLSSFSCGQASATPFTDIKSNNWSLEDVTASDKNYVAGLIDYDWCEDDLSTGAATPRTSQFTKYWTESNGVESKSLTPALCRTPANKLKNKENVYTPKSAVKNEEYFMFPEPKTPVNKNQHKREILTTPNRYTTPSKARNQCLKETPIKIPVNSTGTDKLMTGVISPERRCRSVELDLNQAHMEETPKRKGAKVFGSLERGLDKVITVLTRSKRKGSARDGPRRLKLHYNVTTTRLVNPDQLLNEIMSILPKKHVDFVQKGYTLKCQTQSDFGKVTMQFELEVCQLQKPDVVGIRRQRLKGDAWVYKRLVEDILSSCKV
Chain of MAP kinase-interacting serine/threonine-protein kinase 1 (Homo sapiens) (Q9BUB5 whole entry, looked up): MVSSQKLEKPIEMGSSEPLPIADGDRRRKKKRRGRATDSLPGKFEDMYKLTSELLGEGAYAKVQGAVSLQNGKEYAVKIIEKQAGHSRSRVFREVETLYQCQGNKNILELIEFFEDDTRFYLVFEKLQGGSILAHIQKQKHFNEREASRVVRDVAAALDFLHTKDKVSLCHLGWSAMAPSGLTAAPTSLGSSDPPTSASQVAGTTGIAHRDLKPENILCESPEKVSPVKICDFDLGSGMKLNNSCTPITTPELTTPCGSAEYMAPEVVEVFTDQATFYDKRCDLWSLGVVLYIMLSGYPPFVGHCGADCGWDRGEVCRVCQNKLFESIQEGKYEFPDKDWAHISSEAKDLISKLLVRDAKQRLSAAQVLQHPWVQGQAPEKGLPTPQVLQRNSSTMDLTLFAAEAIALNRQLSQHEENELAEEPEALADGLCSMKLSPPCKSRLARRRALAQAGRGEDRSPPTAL

Compound	inhibition [1] [%]	inhibition [2] [%]	inhibition [3] [%]	inhibition [4] [%]	inhibition [5] [%]	inhibition [6] [%]	inhibition [7] [%]	inhibition [8] [%]	inhibition [9] [%]	inhibition [10] [%]	inhibition [11] [%]	inhibition [12] [%]	inhibition [13] [%]	inhibition [14] [%]	inhibition [15] [%]	inhibition [16] [%]	inhibition [17] [%]	inhibition [18] [%]	inhibition [19] [%]	inhibition [20] [%]
COc1cc2ncn(-c3cc(OCc4ccccc4C(F)(F)F)c(C(C)=O)s3)c2cc1OC	1.98	-1.1	1.3	1.03	0.77	3.07	2.6	4.34	2.61	0.67	3.71	3	2.91	3.94	1.83	3.58	5.46	1.92	4.93	-0.07
Fc1ccc(-c2c(-c3ccncc3)nc3n2CCS3)cc1	-1.77	-5.23	-4.37	0.4	0.36	1.43	1.3	2.07	3.24	1.44	11.9	1.3	2.25	4.24	7.4	0.84	8.91	0.34	6.79	1.04
COc1cc(N2CCN(C(C)C)CC2)ccc1Nc1nc(Nc2ccc(F)cc2C(=O)NC[C@@H](O)CO)c2cc[nH]c2n1	46.8	2.24	-4.14	1.77	2.39	4.35	4.3	3.88	7.69	1.03	19.6	1.95	2.9	3.61	19.9	3.33	8.52	1.03	5.28	1.97
CS(=O)(=O)CCNCc1cc(-c2cc3c(Nc4ccc(OCc5cccc(F)c5)c(Cl)c4)ncnc3s2)cs1	-0.04	0.09	1.12	2.75	3.42	3.37	4.64	-0.03	3.02	0.84	3.64	1.63	1.6	5.46	10.5	2.78	7.91	1.16	7.96	-0.51
c1ccc(Oc2ccc(Nc3ncc(-c4ccccc4)o3)cc2)cc1	0.04	0.28	-1.82	0.81	0.09	1.72	1.73	1.66	0.44	-0.01	-0.43	-0.01	0.55	2.47	2.86	1.08	4.15	0.86	2.44	-0.89
O=C(Nc1n[nH]c2cc(-c3ccccc3)ccc12)C1CC1	7.04	0.55	1.05	3.04	2.8	5.91	4.31	4.97	9.42	5.89	9.09	2.2	5.77	5.64	3.69	6.55	31.4	3.14	10.2	1.54
CCN(CC)Cc1ccc(Nc2nccc(-c3cnn4ncccc34)n2)cc1	1.28	-4.15	1.64	0.69	2.01	2.61	3.32	4.03	20.9	4.34	24.7	4.42	18.9	12.5	55.4	2.28	9.82	2.76	8.84	3.28
N#Cc1ccc(Oc2nccc(-c3c(-c4ccc(F)cc4)ncn3C3CCNCC3)n2)cc1	-0.22	1.3	3.06	1.77	1.32	13.9	30.8	0.23	3.06	1.6	0.33	2.3	2.46	6.59	4.91	2.51	2.45	-0.25	-0.69	-1.85
O=C(Nc1n[nH]c2nc(-c3ccc(O)cc3)c(Br)cc12)C1CC1	3.27	0.9	3.55	2.43	2.69	4.49	5.6	3.94	9.58	3.96	8.75	3.64	4.75	6.28	13.1	37.8	76.1	5.42	35.1	-0.95
C#Cc1cccc(Nc2ncnc3ccc(OCCCCNCCS(C)(=O)=O)cc23)c1	2.74	-0.45	-4.44	2.15	1.98	4.84	4.44	5.11	8.02	5.17	6.08	2.28	3.56	3.6	8.09	9.11	46.7	4.73	31.8	1.67
CCS(=O)(=O)c1ccc(OC)c(Nc2ncc(-c3cccc(-c4ccccc4F)c3)o2)c1	-0.11	1.37	-3.8	0.06	-0.23	1.08	1.04	1.41	0.75	-0.41	7.39	1.24	1.22	1.52	3.29	1.34	4.69	0.34	3.99	-5.23
Cc1ccc(NC(=O)c2ccoc2)cc1-c1ccc(C(=O)NCC2CC2)cc1	4.7	-0.46	-0.45	0.09	-0.32	20	30.9	0.5	1.39	1.61	1.79	0.31	0.19	3.06	-0.33	3.06	4.75	-0.05	2.22	-0.93
